Measurements taken from PubChem BioAssay (NCATS).
Results filed as inconclusive are left out. Activity calls are given as the source filed them. Calls come from the whole dose curve; as a rule, active = well fitted curve in the direction sought with a large enough effect; inconclusive = small, poorly fitted or top-dose-only effect, or another doubt; inactive = no such curve, though single readings can be large; an effect the other way counts as inactive or inconclusive.

What was measured:
Es-2 = experiment: Primary qHTS to identify gynecologic anti-cancer compounds using libraries of approved drugs and bioactive compounds (AID 1345084); conditions: Gynecologic cancer cell panel viability, ATPlite luminescence, 48 h; series mostly up to 57.5 µM; note: nearly all actives have a fitted effect of over 55% in size
In short: (§1)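 Measured: luminescence after ATPlite addition (15 min, RT). Exposure: 48 h, 37 C, 5% CO2.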

HeLa = experiment: as above; conditions: Gynecologic cancer cell panel viability, ATPlite luminescence, 48 h; series mostly up to 57.5 µM
In short: as §1

Hek293T = experiment: as above; conditions: Gynecologic cancer cell panel viability, ATPlite luminescence, 48 h, control line for the selectivity index; series mostly up to 57.5 µM
In short: as §1

JEG-3 = experiment: as above; conditions: Gynecologic cancer cell panel viability, ATPlite luminescence, 48 h; series mostly up to 57.5 µM
In short: as §1

OV90 = experiment: as above; conditions: Gynecologic cancer cell panel viability, ATPlite luminescence, 48 h; series mostly up to 57.5 µM
In short: as §1

PA-1 = experiment: as above; conditions: Gynecologic cancer cell panel viability, ATPlite luminescence, 48 h; series mostly up to 57.5 µM
In short: as §1

SKOV3 = experiment: as above; conditions: Gynecologic cancer cell panel viability, ATPlite luminescence, 48 h; series mostly up to 57.5 µM
In short: as §1

Tov-21-G = experiment: as above; conditions: Gynecologic cancer cell panel viability, ATPlite luminescence, 48 h; series mostly up to 57.5 µM
In short: as §1

Tov112D = experiment: as above; conditions: Gynecologic cancer cell panel viability, ATPlite luminescence, 48 h; series mostly up to 57.5 µM
In short: as §1

[1] = Drug repurposing screens with cells derived from glioblastoma tumor samples (AID 1345199); conditions: GBM patient neurospheres viability, ATP luminescence, 48 h; note: nearly all actives have a fitted effect of over 40% in size
In short: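 Primary testing used CD133+ neurospheres from four GBM patients, seven concentrations, 48 h exposure and ATP-based viability; confirmation added three slower-growing patient lines.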

[2] = at 45.9 µM (top of the series), tumour line B
[3] = at 45.9 µM (top of the series), tumour line D
[4] = at 46 µM (top of the series), tumour line A
% is set by controls: 0 for no effect and ±100 for the full control effect; potency is the fitted concentration of half-maximal effect.

CC(=O)[C@H]1CC[C@H]2[C@@H]3CC[C@H]4C[C@H](O)CC[C@]4(C)[C@H]3C(=O)C[C@]12C
inactive: Potency (Es-2) | Potency (HeLa) | Potency (Hek293T) | Potency (JEG-3) | Potency (OV90) | Potency (PA-1) | Potency (SKOV3) | Potency (Tov-21-G) | Potency (Tov112D) | activity, negative = cell killing [1, 2] -8.44% | activity, negative = cell killing [1, 3] -5.23%

CCOP(=S)(OCC)Oc1cc(C)nc(C(C)C)n1
inactive: Potency (Es-2) | Potency (HeLa) | Potency (Hek293T) | Potency (JEG-3) | Potency (OV90) | Potency (PA-1) | Potency (SKOV3) | Potency (Tov-21-G) | Potency (Tov112D) | activity, negative = cell killing [1, 2] -12.9% | activity, negative = cell killing [1, 3] 4.41% | activity, negative = cell killing [1, 4] -24.4%

Cc1ncc(CNC(=O)N(CCCl)N=O)c(N)n1
active: Potency (OV90) 35.5 µM
inactive: Potency (Es-2) | Potency (HeLa) | Potency (Hek293T) | Potency (JEG-3) | Potency (PA-1) | Potency (SKOV3) | Potency (Tov-21-G) | Potency (Tov112D) | activity, negative = cell killing [1, 2] -2.44% | activity, negative = cell killing [1, 3] -2.73% | activity, negative = cell killing [1, 4] -26.1%

CCN(CC)CCN1C(=O)CN=C(c2ccccc2F)c2cc(Cl)ccc21
inactive: Potency (Es-2) | Potency (HeLa) | Potency (Hek293T) | Potency (JEG-3) | Potency (OV90) | Potency (PA-1) | Potency (SKOV3) | Potency (Tov-21-G) | Potency (Tov112D) | activity, negative = cell killing [1, 2] -20.2%
active: Potency ([1]; tumour line A) 14.1 µM

CC(C)=CC1C(C(=O)OCc2cccc(Oc3ccccc3)c2)C1(C)C (configuration not stated)
active: Potency ([1]; tumour line A) 12.6 µM
inactive: Potency (Es-2) | Potency (HeLa) | Potency (Hek293T) | Potency (JEG-3) | Potency (OV90) | Potency (PA-1) | Potency (SKOV3) | Potency (Tov-21-G) | Potency (Tov112D) | activity, negative = cell killing [1, 2] -17.7% | activity, negative = cell killing [1, 3] -26.5%

Cc1cccc(C)c1NC(=O)CN1CCCC1=O
inactive: Potency (Es-2) | Potency (HeLa) | Potency (Hek293T) | Potency (JEG-3) | Potency (OV90) | Potency (PA-1) | Potency (SKOV3) | Potency (Tov-21-G) | Potency (Tov112D) | activity, negative = cell killing [1, 2] -2.88% | activity, negative = cell killing [1, 3] -0.691% | activity, negative = cell killing [1, 4] -27.7%

CCCN1CCC[C@@H]2Cc3nc(N)ncc3C[C@H]21
inactive: Potency (Es-2) | Potency (HeLa) | Potency (Hek293T) | Potency (JEG-3) | Potency (OV90) | Potency (PA-1) | Potency (SKOV3) | Potency (Tov-21-G) | Potency (Tov112D) | activity, negative = cell killing [1, 2] -7.67% | activity, negative = cell killing [1, 3] -0.18%

CC(C)(C)NCC(O)c1cc(Cl)c(N)c(Cl)c1 (configuration not stated)
inactive: Potency (Es-2) | Potency (HeLa) | Potency (Hek293T) | Potency (JEG-3) | Potency (OV90) | Potency (PA-1) | Potency (SKOV3) | Potency (Tov-21-G) | Potency (Tov112D) | activity, negative = cell killing [1, 2] -4.05% | activity, negative = cell killing [1, 3] -25.9%
